Experimental data from PubChem BioAssay AID1851 (National Center for Advancing Translational Sciences (NCATS), 2009).
“And” between values parts separate entries of the source, which are not always exact repeats. Equal entries are not always repeated. About 5,800 (36%) of roughly 16,000 compounds were called active. Inconclusive results (about 23%) are left out. Calls follow the shape of the dose curve; as a rule, active = well fitted curve in the direction sought with a large enough effect; inconclusive = small, poorly fitted or top-dose-only effect, or effect the other way; inactive = no such curve, though single readings can be large or run the other way. The list shows a part of the results. Some compounds were tested as several samples or in several runs, with calls that do not always agree.

Each compound was assayed against Cytochrome P450 2C19 (Homo sapiens) (UniProt P33261) (assay: Cytochrome panel assay with activity outcomes). Conditions: recombinant CYP, pro-luciferin dealkylation, luminescence, p450-cyp2c19; series mostly up to 57.1 µM.
% is scaled to controls: 0 for no effect and ±100 for the full control effect.

Sequence of Cytochrome P450 2C19 (Homo sapiens) (P33261 whole entry, looked up): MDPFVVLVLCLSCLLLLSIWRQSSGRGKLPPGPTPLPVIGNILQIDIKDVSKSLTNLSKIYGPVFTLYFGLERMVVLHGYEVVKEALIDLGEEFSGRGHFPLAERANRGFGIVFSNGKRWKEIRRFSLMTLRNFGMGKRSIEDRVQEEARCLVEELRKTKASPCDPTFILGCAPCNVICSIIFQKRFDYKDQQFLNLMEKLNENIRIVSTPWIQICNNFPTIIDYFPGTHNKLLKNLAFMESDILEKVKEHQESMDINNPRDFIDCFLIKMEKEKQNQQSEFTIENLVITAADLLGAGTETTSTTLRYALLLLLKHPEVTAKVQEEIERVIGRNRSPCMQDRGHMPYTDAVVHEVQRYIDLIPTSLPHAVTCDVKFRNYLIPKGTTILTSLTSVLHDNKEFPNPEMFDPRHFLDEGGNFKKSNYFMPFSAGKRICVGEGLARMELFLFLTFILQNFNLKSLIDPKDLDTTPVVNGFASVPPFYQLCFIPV

Row | SMILES | AC50 | activity, negative = inhibition
1 | CN(C)CC(O)COc1ccc(C(C)(C)c2ccc(OCC(O)CN(C)C)cc2)cc1 (stereo unspecified) | inactive | –
2 | O=[N+]([O-])c1ccc(Cl)c(/C=N/N2CCN(Cc3ccccc3Cl)CC2)c1 | 3.98 µM (active) | –
3 | CC(C)c1ccc(NC(=O)N(CCc2nc3ccccc3[nH]2)C2CCCC2)cc1 | 7.08 µM (active) | –
4 | Cc1cccc(NC(=O)C2CCN(S(=O)(=O)c3cccc4nsnc34)CC2)n1 | 10 µM (active) | –
5 | O=C(CC1C(=O)NCCN1C(=S)Nc1ccccc1)Nc1ccc2c(c1)OCCO2 (stereo unspecified) | 11.2 µM (active) | –
6 | Cc1ccc(C)c(C(=N)c2ccccc2Cc2ccccc2)c1 | 1 µM (active) | –
7 | Cc1cc(N2CCOCC2)ccc1/C=C1\SC(=O)N(C(C)C)C1=O | 10 µM (active) | –
8 | Cc1cc(CNC(=O)[C@@H]2C[C@H]2[C@@H](NP(=O)(c2ccccc2)c2ccccc2)c2ccccc2)nn1C | inactive | –
9 | COCC(=O)N1CCC2(CC1)CCN(c1ncccn1)CC2 | inactive | –
10 | COc1ccc(NC(=O)N2CC[C@@]3(CCCN(C(=O)c4ccc(OC)cc4)C3)C2)cc1 | inactive | –
11 | CCOC(=O)N1CCN(c2nc(-c3ccco3)cc(C(F)(F)F)n2)CC1 | 4.47 µM (active) | –
12 | NNC(=O)Cc1cccnc1 | – | 7.22% [at 11.4 µM] (inactive)
13 | NCCCCCc1nnc(SCc2ccc(Cl)cc2Cl)o1 | 5.62 µM (active) | –
14 | CCCc1nnc(NC(=O)CCC(=O)N2CCN(c3ccccn3)CC2)s1 | inactive | –
15 | CCC(=O)Nc1cccc(NC(=O)CSc2nnnn2Cc2ccccc2)c1 | 10 µM (active) | –
16 | COc1ccccc1-c1cncnc1NCc1cccc(C)c1 | 0.398 µM (active) | –
17 | Cc1cccc(NC(=O)CSc2nnc(-c3ccco3)c(-c3ccco3)n2)c1C | 2.24 µM (active) | –
18 | CN(C)C(=O)CN(c1ccc2c(c1)OCO2)S(C)(=O)=O | inactive | –
19 | O=C(COc1ccccc1)Nc1cc(C(F)(F)F)ccc1N1CCCC1 | 5.01 µM (active) | –
20 | CCCNC(=O)N1CCC(C(=O)c2ccc(F)cc2)CC1 | 17.8 µM (active) | –
21 | Nc1nc2c(c(=O)[nH]1)CN(c1ccc(S(N)(=O)=O)cc1)CN2 | – | 24.4% [at 11.4 µM] (inactive)
22 | O[C@@](CCN1CCCCC1)(c1ccccc1)C1CCCCC1 | inactive | –

Row | SMILES | AC50 | activity, negative = inhibition
23 | O=C(c1cnccn1)N1CCC2(CC1)CN(c1ccncc1)C2 | inactive | –
24 | Cc1cccc(C)c1-n1c(SCC(=O)NCc2ccco2)nc2ccccc2c1=O | 4.47 µM (active) | –
25 | N[C@](CC1c2ccccc2Oc2ccccc21)(C(=O)O)[C@@H]1C[C@@H]1C(=O)O | inactive | –
26 | CC[C@@H](CS(=O)(=O)O)[N+](=O)[O-] | – | 45% [at 11.4 µM] (inactive)
27 | CN(C)c1ncc2nc(CCc3ccccc3)c(=O)n(Cc3ccc(F)cc3)c2n1 | 0.794 µM (active) | –
28 | CCC/C=C(\CCC)C(NC(=O)Cc1ccccc1)c1ccc(C(=O)OC)cc1 (stereo unspecified) | 2.51 µM (active) | –
29 | CCOC(=O)c1cc2sc(C)cc2n1CC(=O)N1CCN(C(=O)c2ccco2)CC1 | 25.1 µM (active) | –
30 | COC(=O)C(NS(=O)(=O)c1ccc(NC(C)=O)cc1)C(C)C (stereo unspecified) | 3.16 µM (active) | –
31 | CN(C)Cc1ccccc1-c1nc(NCc2cccs2)c2ccccc2n1 | inactive | –
32 | C=CCN1CCc2cc(O)c(O)cc2[C@H](c2ccccc2)C1 | inactive | –
33 | CC1CCN(CCOc2cc(Cl)ccc2Cl)CC1 | 7.08 µM (active) | –
34 | O=C1C(=O)c2ccccc2C(O)=C1C1CCC(c2ccc(Cl)cc2)CC1 (stereo unspecified) | inactive | –
35 | CCc1ccc(N2CC(C)Cn3c2nc2c3c(=O)n(CCN3CCOCC3)c(=O)n2C)cc1 (stereo unspecified) | inactive | –
36 | C[C@@H](C(=O)O)c1ccc(-c2ccccc2)c(F)c1 | inactive and 631 nM (active) | –
37 | O=C(CSc1nnc(-c2ccco2)n1-c1ccccc1)NCc1ccco1 | 8.91 µM (active) | –
38 | C[C@H]1COC(=O)[C@H](Cc2ccccc2)NC(=O)[C@@H](C)COC(=O)[C@H](Cc2ccccc2)NC1=O | – | -17.3% [at 11.4 µM] (inactive)
39 | Cc1ccc(C)c(S(=O)(=O)NC(C)C(=O)Nc2ccc(-c3nc4ccccc4s3)cc2)c1 (stereo unspecified) | inactive | –
40 | Cc1nn2c(NCC(C)C)c3c(nc2c1-c1ccccc1)CCC3 | inactive | –
41 | Cc1c(Cl)cccc1NC(=O)CN1CCC(C(O)(c2ccccc2)c2ccccc2)CC1 | 11.2 µM (active) | –
42 | CCOCC(=O)Nc1cc(C(=O)Nc2cccc(C)c2C)ccc1Cl | inactive | –
43 | Cc1cc2cc3c(C)cc(=O)oc3c(C)c2o1 | – | 7.53% [at 25.6 µM] (inactive)
44 | Cc1ccc(C2C(C(=O)c3ccco3)=C(O)C(=O)N2c2nnc(C)s2)cc1 (stereo unspecified) | inactive | –

Row | SMILES | AC50 | activity, negative = inhibition
45 | CN(C)Cc1ccccc1-c1nccc(N(C)Cc2ccco2)n1 | inactive | –
46 | Cn1cccc1C(=O)C(=O)Nc1cccc(Cl)c1Cl | 3.16 µM (active) | –
47 | Cc1ccn2cc(CSc3ccccc3N)nc2c1 | 2.51 µM (active) | –
48 | O=C(NCc1ccccn1)c1cc(-c2ccccc2Cl)on1 | 14.1 µM (active) | –
49 | O=c1c2ccccc2nc(SCc2ccccc2Cl)n1Cc1ccccc1 | 2.82 µM (active) | –
50 | CS(=O)(=O)N1CCC2(CCCN(c3ccncc3)C2)CC1 | 1.26 µM (active) | –
51 | O=C(O)C[C@H]1OCC=C2C[N@@+]3([O-])CC[C@]45c6ccccc6N[C@@H]4[C@@H]1[C@H]2C[C@H]53 | – | 13.9% [at 11.4 µM] (inactive)
52 | CCn1c(CC(=O)Nc2ccc(C)cc2)nnc1SCC(=O)Nc1nc(C)cs1 | inactive | –
53 | COc1ccc(-n2c(=O)c(-c3ccccc3)nc3cnc(N4CCOCC4)nc32)cc1 | inactive | –
54 | Cn1cccc1C(=O)N1CCC2(CC1)CN(C(=O)Nc1ccccc1)C2 | inactive | –
55 | COc1ccc2c(c1)OC1=C(C(=O)CCC1)C2C1=C(O)CCCC1=O (stereo unspecified) | 15.8 µM (active) | –
56 | Cc1ccc(NS(=O)(=O)c2cc(C(=O)N3CCc4ccccc4C3)ccc2Cl)cc1 | 1.58 µM (active) | –
57 | c1ccc2c(CN3CCN(Cc4c[nH]c5ccccc45)CC3)c[nH]c2c1 | – | 1.09% [at 11.4 µM] (inactive)
58 | Nc1nc(SCc2ccc([N+](=O)[O-])cc2)c2ncn([C@@H]3O[C@@H](CO)[C@@H](O)[C@H]3O)c2n1 | inactive | –
59 | CCc1nc(SCC(=O)N2CCCc3ccccc32)c2oc3ccccc3c2n1 | 3.98 µM (active) | –
60 | CC(C)CN=C(N)N=C(N)N | – | -8.28% [at 11.4 µM] (inactive)
61 | CN1C(=O)/C(=C\c2ccccc2)Sc2ccc(C(=O)N3CCN(c4ccccn4)CC3)cc21 | 3.98 µM (active) | –
62 | Cc1c(C(=O)O)nc(/C=C\C(=O)O)[nH]c1=O | – | 18.2% [at 11.4 µM] (inactive)
63 | Cc1ccccc1-n1nc2c(c1NC(=O)c1c(-c3ccccc3Cl)noc1C)CSC2 | 11.2 µM (active) | –
64 | O=C(O)/C=C/C(=O)Nc1ccccc1-c1ccccc1 | inactive | –
65 | Cc1ccc(OCc2ccc(C(=O)Nc3nccs3)o2)cc1C | 2.51 µM (active) | –
66 | COc1ccc(CNc2ccnc(-c3ccc4c(c3)OCO4)n2)c(OC)c1 | 2.51 µM (active) | –
